The full ranking holds about 33,000 sequences; the median of “E-score (-0.5 to 0.5)” is about -0.04, and the highest 2% start at about 0.36. This is one part of a sample in which the highest values are shown more often than they occur.

In this test the target is T1, Hmlalpha2 (UniProt P0CY09).
T1 sequence: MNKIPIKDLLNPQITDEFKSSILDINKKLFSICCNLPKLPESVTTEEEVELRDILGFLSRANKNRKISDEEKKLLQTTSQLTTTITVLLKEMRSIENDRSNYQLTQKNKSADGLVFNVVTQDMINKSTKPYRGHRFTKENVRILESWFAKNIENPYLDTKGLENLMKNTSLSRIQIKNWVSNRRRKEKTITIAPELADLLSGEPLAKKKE
As to the kind of experiment: PBM E-score (8-mer binding enrichment) (E-score (-0.5 to 0.5)); higher = stronger / more preferred TF binding. Conditions: protein concentration: 200 nM; construct: GST-full length. The essentials:
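Using PURExpress in vitro transcription/translation, GST-tagged yeast transcription factors were made in full-length or DNA-binding-domain form. These were applied at about 100-200 nM to double-stranded universal all-10-mer Agilent arrays, and bound protein was detected with fluorescent anti-GST. Scans were normalised with masliner before the Universal PBM Analysis Suite assigned E-scores to ungapped eight-base words pooled with their reverse complements.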
As to CTATGCTC, the “PBM E-score” value was -0.27. The same measure for ATTCCTGA: -0.0807; for ATTTAGCC: 0.0155; for CTGCGTTA: 0.226.

As for CTCGTGTC, the “PBM E-score” value was 0.257. The same measure for TGCCACCA: -0.261; for ATTTACAG: 0.269; for AAGAGGCA: -0.184. The same measure for CGAGTGGA: -0.137. The same measure for GTCGCGGA: -0.252; for ACTTACAG: 0.134. In the case of CAGCCTTC, the “PBM E-score” value was found to be -0.301. In the case of GGCGTGCA it was -0.128; in that of ACATGTGC, 0.352; in that of ACGTGTGG, 0.136. In the case of GAATACGC, the “PBM E-score” value was 0.357.

As for GTAGACGA, the “PBM E-score” value is 0.17.

As for ACACGATG, the “PBM E-score” value was found to be 0.388. In the case of ATGTTAGA it was 0.358.

In the case of TCATTAAA, the “PBM E-score” value came out at 0.263. The same measure for GAATGCTC: -0.225. The same measure for AATTGCGT: 0.201; for CTACGTAA: 0.318. In the case of ACTGTGTG it was 0.128.

Take CACCATGC: the “PBM E-score” value was -0.0851. The same measure for CCGTGTAC: 0.422; for ATGACACA: 0.302; for ATATGTAC: 0.337.

CACACGAG: the “PBM E-score” value is 0.152. The same measure for CCAATGCG: -0.181. In the case of ATGACTCG it was -0.0578; in that of TAGTGTAA, 0.323; in that of AATACATT, 0.329. The same measure for ATTAACCC: 0.0714; for AGCCTCCT: -0.16. With TACACATA, the “PBM E-score” value was 0.408. ACGCCCGG: the “PBM E-score” value worked out at -0.193. In the case of ATGTTTAG it was 0.33. With ATGTCATG, the “PBM E-score” value came out at 0.388. The same measure for ATGCGTAG: 0.214. AATGCTCG: the “PBM E-score” value was 0.0169. Take GTACACAA: the “PBM E-score” value is 0.373. In the case of GAAAAACC it was -0.0498. With AACGTGTC, the “PBM E-score” value is 0.263.

In the case of TCTACAGA, the “PBM E-score” value is 0.133. In the case of GAGTGTAC it was 0.0265; in that of ACTTAGAT, 0.132; in that of CCGCTCCC, -0.362. The same measure for CTACAGAG: 0.184; for AATGTTAC: 0.269.

On to AACATGTG, for which the “PBM E-score” value was found to be 0.395. As to CCCATGTC, the “PBM E-score” value was found to be 0.161. The same measure for CAGATACC: -0.251; for CCACATAG: -0.105; for AGAGTGTA: 0.0904. In the case of ATCATGTC it was 0.351; in that of AACACGCA, 0.412; in that of AATAACTG, 0.0798.

As for AACATGAA, the “PBM E-score” value is 0.397.

For CAAGTCTG, the “PBM E-score” value worked out at -0.00344. For TAATTTCA, the “PBM E-score” value was 0.182. The same measure for ACACACAG: 0.364; for CTTGAATC: -0.0387.

As for TGTAGAAA, the “PBM E-score” value came to 0.429.

Turning to ATCTGCCA, the “PBM E-score” value was -0.149. In the case of ACTAAGTC it was -0.157; in that of AACATGAT, 0.439. Regarding AACTGTTG, the “PBM E-score” value amounted to -0.104. The same measure for AAGGGATC: -0.156. In the case of ACCTCTTC it was -0.0525. In the case of GCCTGTAC it was 0.101; in that of CGTCCCCA, -0.224. CGTGTATA: the “PBM E-score” value turned out to be 0.452.

Regarding AAGTAAAA, the “PBM E-score” value is 0.121. In the case of CGTGTTCC it was 0.2; in that of ACCCGAGA, -0.255.

As to TCTACAAA, the “PBM E-score” value turned out to be 0.252.

In the case of AACTACAC, the “PBM E-score” value stood at 0.42.

Regarding CACATGAA, the “PBM E-score” value worked out at 0.237. As for CTGTATTA, the “PBM E-score” value was 0.191. In the case of ACCATGTG it was 0.188; in that of GTTGTAAA, 0.385; in that of ACTTTACT, 0.109. For TCATTCCA, the “PBM E-score” value was -0.147. In the case of CAACACGG, the “PBM E-score” value worked out at 0.386. In the case of ACGCGTAT it was 0.357; in that of CACGTGTC, 0.25; in that of ACAACATC, 0.263. The same measure for GGAATCTA: -0.132.

For AGCTCTTC, the “PBM E-score” value was -0.21. The same measure for ACGTATTG: 0.292; for CATGTGTC: 0.152. For the sequence AGACCTGC, the “PBM E-score” value came out at -0.0816. In the case of CACCAGTA, the “PBM E-score” value worked out at -0.0753. In the case of CACTACAC it was 0.394; in that of AATATGTA, 0.386. The same measure for TATGTTAA: 0.459; for CACATTAC: 0.375; for CTAGCAAG: -0.133. The same measure for GGTGTACA: 0.211; for CTACATAA: 0.317; for CTGATGTA: 0.233. ACTGTTAG: the “PBM E-score” value came to -0.13. In the case of ATACACAC it was 0.429; in that of TAGCTCAA, -0.0444.

With GTATGCCA, the “PBM E-score” value is -0.254. TCCGCCGA: the “PBM E-score” value stood at -0.0873. For the sequence CGCGCGTA, the “PBM E-score” value turned out to be 0.283. In the case of AACATCTG it was 0.128.

The record behind these values is the supplement of paper PMC3334620.
